The list is not random: actives were taken first. Their share in the collection is about 2.3%.
CHT block: inhibitors of human choline transporter CHT; AID 488975; Q9GZV3; CHT-expressing cells, membrane potential dye, choline response; hits give low values; B-score at 10 µM; 310,000 compounds, 0.86% hits;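 active = B-score over 3 SD under the library average, and starting fluorescence ratio not unusually high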;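 also: choline stimulus applied at its EC90 after an EC20 pre-addition; B-score computed on integrated fluorescence ratio after choline addition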
TMEM16A act: activators or potentiators of mouse TMEM16A chloride channel; Q8BHY3; HEK293 TMEM16A/YFP-H148Q/I152L, iodide quench fluorescence; hits give low values; B-score at 10 µM; 340,000 compounds, 0.3% hits;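 active = fluorescence-ratio B-score plate-corrected deviation score at least 3 library SD below zero, with starting fluorescence score within 5 deviations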;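 also: channel opened by trigger with iodide after compound preincubation; score built on the fluorescence ratio of max minus min over baseline; more negative score means more quench and so TMEM16A activation or potentiation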
Target sequence (Q8BHY3 whole entry, looked up): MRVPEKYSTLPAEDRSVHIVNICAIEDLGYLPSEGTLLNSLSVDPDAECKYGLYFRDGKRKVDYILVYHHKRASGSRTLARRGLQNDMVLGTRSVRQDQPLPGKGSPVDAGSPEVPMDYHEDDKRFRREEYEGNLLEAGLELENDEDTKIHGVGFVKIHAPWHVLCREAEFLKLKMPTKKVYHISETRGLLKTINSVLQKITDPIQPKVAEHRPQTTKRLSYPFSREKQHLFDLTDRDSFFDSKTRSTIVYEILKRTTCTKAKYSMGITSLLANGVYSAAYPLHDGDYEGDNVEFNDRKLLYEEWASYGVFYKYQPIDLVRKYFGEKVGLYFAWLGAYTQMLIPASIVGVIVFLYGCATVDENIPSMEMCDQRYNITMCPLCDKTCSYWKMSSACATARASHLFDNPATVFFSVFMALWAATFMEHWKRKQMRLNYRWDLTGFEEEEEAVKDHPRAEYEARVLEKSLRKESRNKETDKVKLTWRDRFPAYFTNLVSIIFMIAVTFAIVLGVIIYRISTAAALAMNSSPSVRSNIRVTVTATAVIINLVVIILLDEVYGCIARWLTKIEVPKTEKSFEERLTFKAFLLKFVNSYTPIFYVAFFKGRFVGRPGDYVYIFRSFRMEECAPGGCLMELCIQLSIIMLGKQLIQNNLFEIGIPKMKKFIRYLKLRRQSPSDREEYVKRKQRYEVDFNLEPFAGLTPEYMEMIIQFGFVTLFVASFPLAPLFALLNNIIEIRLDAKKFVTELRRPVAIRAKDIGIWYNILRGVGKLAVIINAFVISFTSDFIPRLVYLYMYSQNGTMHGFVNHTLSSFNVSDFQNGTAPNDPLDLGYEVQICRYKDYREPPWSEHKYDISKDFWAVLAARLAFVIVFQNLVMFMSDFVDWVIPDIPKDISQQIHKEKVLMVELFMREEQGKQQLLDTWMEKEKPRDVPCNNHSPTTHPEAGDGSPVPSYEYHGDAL
ANO1 block: mouse TMEM16A channel inhibition, primary screen. HEK293 TMEM16A/YFP iodide influx fluorescence, ionomycin. normalized B-score (activity score, 25-100; higher = stronger inhibition) at 10 µM. 310,000 compounds, 1.2% hits. AID 588511;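 active = ratio plate-corrected score three or more library SD toward inhibition, starting fluorescence score within five deviations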;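 also: score derived from kinetic fluorescence span divided by baseline fluorescence per well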
CHT allo act: allosteric activators of human choline transporter CHT | Q9GZV3 | CHT-expressing cells, membrane potential dye, choline EC20; hits give high values; LV-AA mutant CHT in HEK293 cells | B-score at 10 µM | 310,000 compounds, 0.49% hits | AID 488977;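 active = initial fluorescence not abnormally high and integrated response B-score, plate-corrected, over 3 SD above library mean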
CHT activ conf: confirmation of human choline transporter (CHT) activators; CHT-expressing cells, membrane potential dye fluorescence (FDSS); % of choline EC20–EC90 response window; HEK293 expressing CHT LV-AA mutant; choline added at its EC20; 2,500 compounds, 91% hits; activation, % at 10 µM; shares compounds with CHT allo act; AID 504833;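 active = primary screen active, with duplicate mean activation above negative control mean plus 3 SD, cut at about 11% in these data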
HEK293 MP dye: activity in parental HEK293 cells lacking CHT | ratio readout change at 10 µM, hits read low | membrane potential dye fluorescence (FDSS); measured after EC20 choline addition | AID 623908 | 2,500 compounds, 62% hits | shares compounds with CHT allo act;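 active = duplicate-averaged ratio beyond 3 SD from buffer wells, up or down, though filed actives are nearly all decreases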
Hits are given with their value; n = inactive; x = no result shown.

SMILES	CHT block	TMEM16A act	ANO1 block	CHT allo act	CHT activ conf	HEK293 MP dye
O=C1c2cc(S(=O)(=O)NCCO)ccc2-c2ccc(S(=O)(=O)NCCO)cc21	n	n	n	n	41.0	-35
O=C(CSc1nnc(-c2cccs2)n1CC1CCCO1)N1CCCC1 (stereo unspecified)	n	n	n	n	x	x
Cc1cc(C)n(-c2ccc(C(=O)OCC(=O)N3CCN(c4ccccc4)CC3)cc2)n1	x	n	x	x	x	x
Nc1nc(CSc2nc3ccccc3s2)nc(N2CCOCC2)n1	n	n	n	n	x	x
Cc1ccc(/C=N/NC(=O)c2cc(-c3ccc(C)o3)[nH]n2)cc1	n	n	n	n	x	x
CCC(C(=O)NCC1CCCO1)N(Cc1ccc(F)cc1)C(=O)CNS(=O)(=O)c1ccccc1 (stereo unspecified)	n	n	n	n	x	x
O=c1c2c([nH]c3ccccc13)CCCCC2	n	n	n	n	x	x
CCOC(=O)C1=C(C)N(CCCCCC(=O)O)C(=O)NC1c1cccc([N+](=O)[O-])c1 (stereo unspecified)	n	n	n	n	x	x
O=C(N/N=C/c1ccc([N+](=O)[O-])o1)c1ccncc1	n	n	n	n	56.3	-47.4
Cc1ccc(C)c(NC(=O)CCc2nnc3ccc(N4CCCC4)nn23)c1	n	n	n	n	x	x
CCN(CC)CCCNc1nc(CN2CCOCC2)nc2sc3c(c12)CCC3	n	n	n	7.75	59.1	-56.7
Cc1ccc(S(=O)(=O)C(C#N)c2nc3ccccc3nc2N2CCN(C)CC2)cc1C (stereo unspecified)	n	n	n	n	x	x
CCN1CCN(c2cc(N3CCN(C(=O)c4ccco4)CC3)c3c4c(onc24)-c2ccccc2C3=O)CC1	n	n	n	n	25.0	-52.1
Cc1ccc(NC(=O)CSc2nnc(CNC(=O)c3ccco3)o2)cc1Cl	n	n	n	n	x	x
c1cncc(-c2nc(NCCCN3CCOCC3)c3c4c(sc3n2)CCC4)c1	n	n	n	6.92	24.5	-46.9
Cc1ccc(S(=O)(=O)Nc2ccccc2C(N)=O)cc1	n	n	n	n	x	x
COc1ccc(-c2cn(-c3ccc(SC(F)F)cc3)c3[n+]2CCC3)cc1OC	n	n	n	6.3	32	-39
COc1ccc(COC(=O)Nc2cn(C)nc2C(F)(F)F)cc1	n	n	n	n	x	x
CCOC(=O)N1CCC(n2c(SCC(=O)NCCc3ccc(S(N)(=O)=O)cc3)nc3ccccc3c2=O)CC1	n	n	n	14.8	35.0	-21.1
O=C(c1ccccc1F)N(Cc1ccc2c(c1)OCO2)Cc1cc2cc3c(cc2n2nnnc12)OCO3	n	n	n	n	15	n
C/C(=N\NC(=O)c1c(C)nc2ccccn12)c1ccco1	n	n	n	10.2	15.3	n
COc1cc(S(=O)(=O)N2CCC(O)(c3cccc(C(F)(F)F)c3)CC2)ccc1-n1cnnn1	n	n	n	n	x	x
O=C(O)c1ccccc1C(=O)c1ccc2c(c1)N(Cc1ccc(Cl)c(Cl)c1)C(=O)CO2	n	n	n	n	x	x
Cn1c(=O)c2c(nc(N3CCOCC3)n2CCCNC2=NCCCCC2)n(C)c1=O	n	n	n	8.4	60	-63
Cn1c(=NC(=O)C2=NNC(=O)CC2)sc2ccccc21	n	n	n	6.9	54	-32
SMILES	CHT block	TMEM16A act	ANO1 block	CHT allo act	CHT activ conf	HEK293 MP dye
CCC1CN(C(=O)N2CCC(C(=O)NCc3cccc(OC)c3OC)CC2)c2cc(C)ccc2O1 (stereo unspecified)	n	n	n	n	x	x
CCCCCCn1c(CN2CCN(Cc3ccccc3)CC2)nc2c1c(=O)n(C)c(=O)n2C	n	n	n	n	24	n
CCOC(=O)c1cc2c(=O)n3ccccc3nc2n(CCCOC)c1=NC(=O)c1ccncc1	n	n	n	n	x	x
Cc1cccc(N(CC(=O)NCc2ccco2)C(=O)CCC(=O)Nc2nccs2)c1C	n	n	n	n	x	x
C#CCOCCOCCOCCNc1nc(N2CCN(C(=O)CCCCCCCCCCNC(=O)[C@H](CCCCN)n3cc(C)nn3)CC2)nc(N2CCN(C(=O)CCCCCCCCCCNC(=O)[C@@H]([C@H](C)O)n3cc(C)nn3)CC2)n1	n	n	n	n	n	-40
Cc1c(CCOC(=O)c2cc([N+](=O)[O-])cc([N+](=O)[O-])c2)sc[n+]1CC(=O)c1ccccc1	n	n	n	n	32	n
CC1(C)Cc2c(sc3c2C2=NCCN2C=N3)CS1	n	n	n	9.5	34	-62
CCOC(=O)C1CCCCN1Cc1ccc(-c2ccccc2)cc1 (stereo unspecified)	n	n	n	n	x	x
COc1ccc(C(=O)Nc2ccncc2)cc1OC	n	n	n	8.2	39	-50
Cc1ccc(-c2nc(SCC(=O)Nc3cc(C)on3)c3c(=O)n(C)c(=O)n(C)c3n2)cc1	n	n	n	n	x	x
Cn1c(N)c(C(=O)COc2ccc(C#N)cc2)c(=O)n(C)c1=O	n	-9.08	n	n	38.5	-36.4
CCOC(=O)C1CCN(c2cc(C)nc3ccc(OC)cc23)CC1	n	n	n	7.78	42.3	-72.5
COc1ccc(-n2cc(-c3ccccc3)[n+]3c2CCCCC3)cc1	n	n	n	6.5	55	n
CCC[n+]1c(C)sc2c3c(ccc21)CCCC3	n	n	n	10.6	82.1	-68.6
C#CCOCCOCCOCCNc1nc(N2CCN(C(=O)[C@H](CCCCN)n3cc([C@@H](N)CC(C)C)nn3)CC2)nc(N2CCN(C(=O)[C@H](CCCCN)n3cc([C@@H](N)CC(C)C)nn3)CC2)n1	n	n	n	n	56	-39
O=C(c1cccc(S(=O)(=O)N2CCCC2)c1)N1CCN(c2ccccc2)CC1	n	n	n	n	x	x
O=C(N/N=C/c1cc([N+](=O)[O-])ccc1O)c1ccncc1	n	n	n	n	36.2	-38.8
CN(c1ccccc1)S(=O)(=O)c1ccc(C(=O)N2CCCC(C(F)(F)F)C2)cc1 (stereo unspecified)	n	n	n	n	x	x
COc1ccccc1C(=O)NC(=O)COC(=O)CCOc1cc(C)ccc1C	n	n	n	n	x	x
CCOCc1cnc(C)nc1NCC(=O)c1c(C)n(C)c2ccc(OC)cc12	x	n	x	x	x	x
C[n+]1ccc(/C=C/c2ccccc2O)c2ccccc21	n	n	n	n	30	-39
CC(C)(C)OC(=O)NCCc1nnc(SCc2c(Cl)cccc2Cl)o1	n	n	n	n	x	x
CN(c1ccc(OCc2nnc(-c3ccccc3)o2)cc1)S(=O)(=O)c1ccccc1	n	n	n	n	26.9	n
Cc1sc(NC(=O)c2ccccc2)c(C(=O)NCCN(C)C)c1C	n	n	n	n	36.7	-57.3
Cc1c(CCOC(=O)CC23CC4CC(CC(C4)C2)C3)sc[n+]1CC(=O)c1ccc(Br)cc1	n	n	n	n	28	-25
CC1(C)Cc2c(sc3nc(NCCN4CCOCC4)n4ncnc4c23)CO1	n	n	n	6.5	62	-62
Cc1ccc(-c2cc[n+](Cc3ccccc3)cc2)cc1	n	n	n	6.68	57.6	-42.1
Cc1c(CCOC(=O)c2ccc([N+](=O)[O-])cc2)sc[n+]1CC(=O)c1ccccc1	n	n	n	7.06	58.1	-52.1

Screening data (PubChem)
